# According to PubChem BioAssay (Tox21):
# Activity calls are given as the source filed them. Calls follow the shape of the dose curve; as a rule, active = well fitted curve in the direction sought with a large enough effect in the repeat runs; inconclusive = weak or mixed curves; inactive = flat fitted curve, though single readings scatter.
# Assay: qHTS assay to test for compound auto fluorescence at 535 nm (green) in HEK293 cell free culture (AID 720682)
# Settings: cell-free medium, green autofluorescence 485/535 nm; series mostly up to 91.3 µM
# Description: U.S. Tox21 Program National Center for Advancing Translational Sciences [NCATS] NIH Chemical Genomics Center [NCGC] U.S. Environmental Protection Agency [EPA] National Institutes of Environmental Health Sciences [NIEHS] National Toxicology Program [NTP] U.S. Food and Drug Administration [FDA] Tox21 Assay Overview: Compound auto fluorescence often interferes with screening of the compound library against various biological targets and signaling pathways. Some of these compounds may have fluorophoric properties. Such properties may interfere with the assay outputs resulting in false positives and/or negatives. To decrease such complications and ensure the compound activities are relevant in terms of biological response, the Tox21 10K compound library was screened for auto fluorescence. From the fluorophores used as reporter signals in our screening assays, the auto fluorescence equivalencies of compounds against three fluorophores have been evaluated: Triamterene, Fluorescein and Rose Bengal sodium for blue, green and red fluorescence, respectively. The fluorescence intensities were measured using Excitation/Emission wavelengths at 405/460nm, 485/535nm and 540/590nm for blue, green and red labels, respectively. This assay includes the green fluorescence data.
# Tox21 Assay Protocol Summary: 5 uL of culture medium (DMEM containing 10% FBS) per well was dispensed into black wall/clear bottom 1536-well plates using a Multidrop Combi Dispenser (ThermoFisher Scientific, Waltham, MA). After 23 nL compound or DMSO vehicle was transferred into assay plate by a pintool work station (Kalypsys, San Diego, CA), fluorescence intensities in the assay plates were measured by an Envision (PerkinElmer, Shelton, CT) plate reader using three labels for measuring blue, green and red fluorescence at […] 460, 535 and 590nm respectively.
row,SMILES,outcome
1,CC12CC1(C)C(=O)N(c1cc(Cl)cc(Cl)c1)C2=O (stereo not given),inactive
2,O=C(O)Cc1ccccc1,inactive
3,Nc1cc(Cl)cc(Cl)c1,inactive
4,COS(=O)(=O)OC,inactive
5,O=C(O)C1C(C(=O)O)C2(Cl)C(Cl)=C(Cl)C1(Cl)C2(Cl)Cl (stereo not given),inactive
6,COC(=O)Nc1cccc(OC(=O)Nc2cccc(C)c2)c1,inactive
7,C[C@]12CC[C@H](O)CC1=CC[C@@H]1[C@@H]2CC[C@]2(C)C(=O)CC[C@@H]12,inactive
8,ClC(Cl)c1ccccc1,inactive
9,[N-]=[N+]=CC(=O)OC[C@H](N)C(=O)O,inactive
10,Nc1ncc([N+](=O)[O-])s1,inactive
11,Sc1ccccc1,inactive
12,CCOP(=S)(OCC)Oc1cc(C)nc(C(C)C)n1,inactive
13,Clc1cnc(Oc2ccc(Oc3ncc(Cl)cc3Cl)cc2)c(Cl)c1,inactive
14,C=CCN=C=S,inactive
15,CC[N+](=O)[O-],inactive
16,Cc1cccc(C)c1N,inactive
17,N#CN=C(N)N,inactive
18,Nc1cccc(Cl)c1,inactive
19,Cl/C=C/Cl,inactive
20,c1ccc2c(c1)CCCC2,inactive

row,SMILES,outcome
1,Nc1ccc([As](=O)(O)O)cc1,inactive
2,CC(C)(C)C(=O)CCl,inactive
3,COC(C)(C)CCCC(C)C/C=C/C(C)=C/C(=O)OC(C)C (stereo not given),inactive
4,O=P1(NCCCl)OCCCN1CCCl (stereo not given),inactive
5,CNC(=O)O/N=C/C(C)(C)S(C)=O (stereo not given),inactive
6,CN(C)NC(=O)CCC(=O)O,inactive
7,CCNc1nc(Cl)nc(NC(C)C)n1,inactive
8,O=[N+]([O-])c1ccc(Cl)cc1,inactive
9,CCCCC(CC)C(=O)Cl (stereo not given),inactive
10,O=[N+]([O-])c1cc([As](=O)(O)O)ccc1O,inactive
11,O=C(O)CCCc1ccc(N(CCCl)CCCl)cc1,inactive
12,NNc1ccccc1,inactive
13,Nc1nc(N)nc(NC2CC2)n1,inactive
14,CNC(=O)O/N=C/C(C)(C)SC,inactive
15,C=CC(=O)OCC(CC)CCCC (stereo not given),inactive
16,Cc1cc(O)ccc1Cl,inactive
17,CNc1cnn(-c2cccc(C(F)(F)F)c2)c(=O)c1Cl,inactive
18,OC[C@@H](O)[C@H]1O[C@@H]2O[C@H](C(Cl)(Cl)Cl)O[C@@H]2[C@H]1O,inactive
19,Cc1ccc(N=C=O)cc1N=C=O,inactive
20,ClCCOCCCl,inactive
